Laboratory results reported in PubChem BioAssay.

Experiment: TOR pathway CIT2 reporter hit retest – S. cerevisiae, GFP fusion, cherry picks, mother/daughter gates, confirmation (AID 2274)
Conditions: S. cerevisiae CIT2-GFP strain, flow cytometry, 3 h; measured here: daughter cell gate; at 10 µM; stronger effect = higher value
`CCCCCCNC(=O)c1c(O)c2cccc3c2n(c1=O)CCC3` gave a GFP response, % of DMSO of 97.2%.
With `Cc1ccc(N2CCN(C(=O)c3ccccc3)CC2)c(C)c1` the GFP response, % of DMSO was 106%.
With `COc1ccccc1-c1noc(CCC(=O)Nc2cccc(C)c2)n1` the GFP response, % of DMSO was 98.3%.
Molecule `O=C(NC(=S)NNC(=O)c1ccc(Cl)cc1Cl)c1cccnc1` has a GFP response, % of DMSO of 100%.
With `CN1C(=O)c2cccc3c(Cl)ccc(c23)C1=O` the GFP response, % of DMSO was 95.6%.
For `Cc1nc2c(-c3ccc(F)cc3)c(C)nn2c(N2CCOCC2)c1C`, the GFP response, % of DMSO was 104%.
With `CCOc1cc(-c2nc3cc(C)ccn3c2NCC2CCCO2)ccc1O` (centres undefined) the GFP response, % of DMSO was 108%.
Work on `CCOC(=O)CS(=O)(=O)c1nc(-c2ccccc2)cc(C(F)(F)F)n1` yielded a GFP response, % of DMSO of 110%.
Work on `C[n+]1ccc(/C=C/c2c[nH]c3ccc(F)cc23)cc1` yielded a GFP response, % of DMSO of 108%.
`COc1cc(NC(=O)c2ccc(F)cc2)ccc1NC(=O)c1cc2ccccc2o1` gave a GFP response, % of DMSO of 96.8%.
Work on `O=C(NCc1cccnc1)c1cnc2n(c1=O)CCS2` yielded a GFP response, % of DMSO of 101%.
With `O=C(Nc1cc(Sc2ccccn2)cc([N+](=O)[O-])c1)c1cccc(F)c1` the GFP response, % of DMSO was 95.8%.
With `O=C1CC(SCCO)C(=O)N1c1ccc(Oc2ccccc2)cc1` (centres undefined) the GFP response, % of DMSO was 101%.
In the case of `Cc1cc(NCCN2CCOCC2)n2ncc(-c3ccccc3)c2n1`, the GFP response, % of DMSO is reported as 99.3%.
`O=C(Nc1cccc(O)c1)c1ccccc1` gave a GFP response, % of DMSO of 101%.
Work on `Cc1nn(C)c(C(=O)Sc2cccc(Cl)c2)c1[N+](=O)[O-]` yielded a GFP response, % of DMSO of 103%.
In the case of `COc1ccc(N2C(=O)C(Cl)=C(Nc3ccccc3O)C2=O)cc1`, the GFP response, % of DMSO is reported as 95.6%.
For `COc1ccc(Br)cc1/C=C/C(=O)c1ccc(NC(C)=O)cc1`, the GFP response, % of DMSO was 101%.
Molecule `CC(=O)N(\C=C/C=C/C=C1\Sc2ccccc2C1=O)c1ccccc1` has a GFP response, % of DMSO of 128%.
